# From PubChem BioAssay AID1159580 (chemical genetic matrix, 2015)
# Several values for one entry are separate records, joined by “and”; a condition that tells them apart may be missing. Identical values can stand only once. About 2,000 (36%) of roughly 5,500 compounds were called active. Another 18% or so got no clear call; they are omitted. No stated cut-off is given here; in the data, active means normalized growth mostly below about 0.91 (no sharp cut-off); inconclusive means no clear call, values can overlap the other calls; inactive means mostly above about 0.92. This is one part of the list.
# Test: chemical genetic growth profiling, strain panel (AID 1159580);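 further: tested at 20 µM; growth read once vehicle control cultures reached saturation at 30 °C; 1 = growth at the plate median or of vehicle wells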
# Conditions: S. cerevisiae deletion strains, growth OD
# [1] = locus YAL013W, strain DEP1, stronger effect = lower value
# [2] = locus YBR229C, strain ROT2, stronger effect = lower value
# [3] = locus YDL101C, strain DUN1, stronger effect = lower value
# [4] = locus YDR150W, strain NUM1, stronger effect = lower value
# [5] = locus YEL061C, strain CIN8, stronger effect = lower value
# [6] = locus YGR078C, strain PAC10, stronger effect = lower value
# [7] = locus YHR030C, strain SLT2, stronger effect = lower value
# [8] = locus YHR087W, strain rtc3, stronger effect = lower value
# [9] = locus YJL187C, strain SWE1, stronger effect = lower value
# [10] = locus YJR043C, strain POL32, stronger effect = lower value
# [11] = locus YJR075W, strain HOC1, stronger effect = lower value
# [12] = locus YLR039C, strain RIC1, stronger effect = lower value
# [13] = locus YLR058C, strain SHM2 (second series), stronger effect = lower value
# [14] = locus YLR085C, strain ARP6, stronger effect = lower value
# [15] = locus YLR262C, strain YPT6, stronger effect = lower value
# [16] = locus YML094W, strain GIM5, stronger effect = lower value
# [17] = locus YMR219W, strain ESC1, stronger effect = lower value
# [18] = locus YMR263W, strain SAP30, stronger effect = lower value
# [19] = locus YNL153C, strain GIM3, stronger effect = lower value
# [20] = locus YNL298W, strain CLA4 (second series), stronger effect = lower value
# [21] = locus YNL322C, strain KRE1, stronger effect = lower value
# [22] = locus YNR030W, strain Alg12, stronger effect = lower value
# [23] = locus YPL055C, strain LGE1, stronger effect = lower value
# [24] = locus YPL241C, strain CIN2, stronger effect = lower value
# [25] = locus YPR135W, strain CTF4, stronger effect = lower value
structure (smiles),measurement,setting,value
CCN(C(=S)Nc1ccc(OC)cc1)c1ccccc1,normalized growth,[1],1 (inactive)
same,normalized growth,[2],1.02 (inactive)
same,normalized growth,[3],1.01 (inactive)
same,normalized growth,"locus YDL134C, strain PPH21, stronger effect = lower value",1.01 (inactive)
same,normalized growth,[4],0.917 (inactive)
same,normalized growth,[5],1 (inactive)
same,normalized growth,[6],0.989 (inactive)
same,normalized growth,[7],1.12 (inactive)
same,normalized growth,[8],1.01 (inactive)
same,normalized growth,[9],1.01 (inactive)
same,normalized growth,[10],1.01 (inactive)
same,normalized growth,[11],1 (inactive)
same,normalized growth,"locus YKL190W, strain CNB1, stronger effect = lower value",1.02 (inactive)
same,normalized growth,[12],0.921 (inactive)
same,normalized growth,[13],1.03 (inactive)
same,normalized growth,[14],0.976 (inactive)
same,normalized growth,[15],0.985 (inactive)
same,normalized growth,[16],1 (inactive)
same,normalized growth,[17],1.02 (inactive)
same,normalized growth,[18],1.01 (inactive)
same,normalized growth,[19],0.988 (inactive)
same,normalized growth,[20],0.99 (inactive)
same,normalized growth,[21],1.02 (inactive)
same,normalized growth,[22],0.992 (inactive)
same,normalized growth,[23],0.89 (inactive)
same,normalized growth,[24],0.999 (inactive)
same,normalized growth,[25],0.884 (inactive)
CC(NC(=S)Nc1ccc(Oc2ccc(Cl)cc2)cc1)c1ccccc1 (centres undefined),normalized growth,[1],0.973 (inactive)
same,normalized growth,"locus YAR019C, strain CDC15, stronger effect = lower value",0.952 (inactive)
same,normalized growth,"locus YBL105C, strain PKC1, stronger effect = lower value",0.965 (inactive)
same,normalized growth,"locus YBR135W, strain CKS1, stronger effect = lower value",0.956 (inactive)
same,normalized growth,"locus YBR136W, strain MEC1, stronger effect = lower value",0.968 (inactive)
same,normalized growth,"locus YBR160W, strain CDC28, stronger effect = lower value",0.976 (inactive)
same,normalized growth,[2],0.983 (inactive)
same,normalized growth,"locus YCL061C, strain MRC1, stronger effect = lower value",0.983 (inactive)
same,normalized growth,"locus YDL017W, strain CDC7, stronger effect = lower value",0.979 (inactive)
same,normalized growth,"locus YDL028C, strain MPS1, stronger effect = lower value",0.971 (inactive)
same,normalized growth,[3],0.978 (inactive) and 0.974 (inactive)
same,normalized growth,"locus YDL108W, strain KIN28, stronger effect = lower value",0.965 (inactive)
same,normalized growth,"locus YDL132W, strain cdc53, stronger effect = lower value",0.964 (inactive)
same,normalized growth,"locus YDL214C, strain PRR2, stronger effect = lower value",0.94 (inactive)
same,normalized growth,"locus YDR052C, strain DBF4, stronger effect = lower value",0.955 (inactive)
same,normalized growth,"locus YDR054C, strain cdc34, stronger effect = lower value",0.965 (inactive)
same,normalized growth,[4],0.97 (inactive)
same,normalized growth,"locus YDR226W, strain ADK1, stronger effect = lower value",0.953 (inactive)
same,normalized growth,"locus YDR477W, strain SNF1, stronger effect = lower value",0.937 (inactive)
same,normalized growth,[5],0.961 (inactive)
same,normalized growth,"locus YER123W, strain YCK3, stronger effect = lower value",0.909 (inactive)
same,normalized growth,"locus YER133W, strain GLC7, stronger effect = lower value",0.941 (inactive)
same,normalized growth,"locus YFL009W, strain cdc4, stronger effect = lower value",0.958 (inactive)
same,normalized growth,"locus YFL029C, strain CAK1, stronger effect = lower value",0.941 (inactive)
same,normalized growth,"locus YFR003C, strain YPI1, stronger effect = lower value",0.961 (inactive)
same,normalized growth,"locus YFR019W, strain FAB1, stronger effect = lower value",0.96 (inactive)
same,normalized growth,"locus YFR028C, strain CDC14, stronger effect = lower value",0.946 (inactive)
same,normalized growth,"locus YGR040W, strain KSS1, stronger effect = lower value",0.922 (inactive)
same,normalized growth,"locus YGR052W, strain FMP48, stronger effect = lower value",1.08 (inactive)
same,normalized growth,[6],0.995 (inactive)
same,normalized growth,"locus YGR092W, strain DBF2, stronger effect = lower value",0.947 (inactive)
same,normalized growth,"locus YGR229C, strain SMI1, stronger effect = lower value",0.975 (inactive)
same,normalized growth,[7],0.924 (inactive) and 0.84 (active)
same,normalized growth,"locus YHR079C, strain IRE1, stronger effect = lower value",0.97 (inactive)
same,normalized growth,"locus YHR082C, strain KSP1, stronger effect = lower value",1.02 (inactive)
same,normalized growth,[8],0.988 (inactive)
same,normalized growth,"locus YHR205W, strain SCH9, stronger effect = lower value",0.954 (inactive)
same,normalized growth,"locus YIL147C, strain SLN1, stronger effect = lower value",0.96 (inactive)
same,normalized growth,"locus YJL095W, strain BCK1, stronger effect = lower value",0.932 (inactive)
same,normalized growth,"locus YJL128C, strain PBS2, stronger effect = lower value",0.918 (inactive)
same,normalized growth,"locus YJL157C, strain FAR1, stronger effect = lower value",0.927 (inactive)
same,normalized growth,[9],0.987 (inactive)
same,normalized growth,"locus YJR016C, strain ILV3, stronger effect = lower value",0.961 (inactive)
same,normalized growth,[10],0.998 (inactive)
same,normalized growth,"locus YJR066W, strain TOR1 (second series), stronger effect = lower value",0.933 (inactive)
same,normalized growth,"locus YJR066W, strain TOR1, stronger effect = lower value",0.981 (inactive)
same,normalized growth,[11],1.01 (inactive)
same,normalized growth,"locus YKL048C, strain ELM1, stronger effect = lower value",0.965 (inactive)
same,normalized growth,"locus YKL067W, strain YNK1, stronger effect = lower value",0.916 (inactive)
same,normalized growth,"locus YKL101W, strain HSL1, stronger effect = lower value",0.949 (inactive)
same,normalized growth,"locus YKL193C, strain SDS22, stronger effect = lower value",0.958 (inactive)
same,normalized growth,"locus YKL203C, strain TOR2, stronger effect = lower value",1.01 (inactive)
same,normalized growth,[12],0.78 (active)
same,normalized growth,[13],0.988 (inactive)
same,normalized growth,[14],0.875 (inactive)
same,normalized growth,"locus YLR113W, strain HOG1, stronger effect = lower value",0.923 (inactive)
same,normalized growth,"locus YLR133W, strain CKI1, stronger effect = lower value",0.932 (inactive)
same,normalized growth,[15],0.871 (inactive)
same,normalized growth,"locus YLR403W, strain SFP1, stronger effect = lower value",0.962 (inactive)
same,normalized growth,"locus YML070W, strain DAK1, stronger effect = lower value",0.924 (inactive)
same,normalized growth,[16],0.905 (inactive)
same,normalized growth,"locus YMR001C, strain CDC5, stronger effect = lower value",0.968 (inactive)
same,normalized growth,"locus YMR205C, strain PFK2 (second series), stronger effect = lower value",0.951 (inactive)
same,normalized growth,[17],0.99 (inactive)
same,normalized growth,[18],0.971 (inactive)
same,normalized growth,"locus YMR277W, strain FCP1, stronger effect = lower value",0.96 (inactive)
same,normalized growth,"locus YNL006W, strain LST8, stronger effect = lower value",0.965 (inactive)
same,normalized growth,"locus YNL020C, strain ARK1, stronger effect = lower value",0.911 (inactive)
same,normalized growth,"locus YNL128W, strain TEP1, stronger effect = lower value",0.964 (inactive)
same,normalized growth,[19],0.985 (inactive)
same,normalized growth,"locus YNL161W, strain CBK1, stronger effect = lower value",0.973 (inactive)
same,normalized growth,"locus YNL183C, strain NPR1, stronger effect = lower value",0.955 (inactive)
same,normalized growth,"locus YNL207W, strain RIO2, stronger effect = lower value",0.959 (inactive)
same,normalized growth,"locus YNL222W, strain SSU72, stronger effect = lower value",0.965 (inactive)
same,normalized growth,[20],0.918 (inactive)
same,normalized growth,"locus YNL307C, strain MCK1 (second series), stronger effect = lower value",0.906 (inactive)
same,normalized growth,[21],1 (inactive)
same,normalized growth,[22],0.944 (inactive)
same,normalized growth,"locus YOL078W, strain AVO1, stronger effect = lower value",0.954 (inactive)
same,normalized growth,"locus YOL136C, strain PFK27, stronger effect = lower value",0.929 (inactive)
same,normalized growth,"locus YOR061W, strain CKA2, stronger effect = lower value",0.941 (inactive)
same,normalized growth,"locus YOR119C, strain RIO1, stronger effect = lower value",1.04 (inactive)
same,normalized growth,"locus YOR231W, strain MKK1, stronger effect = lower value",1.01 (inactive)
same,normalized growth,"locus YOR329C, strain SCD5, stronger effect = lower value",0.976 (inactive)
same,normalized growth,"locus YPL031C, strain PHO85, stronger effect = lower value",0.93 (inactive)
same,normalized growth,[23],0.905 (inactive)
same,normalized growth,"locus YPL153C, strain RAD53, stronger effect = lower value",0.937 (inactive)
same,normalized growth,"locus YPL204W, strain HRR25, stronger effect = lower value",0.899 (inactive)
same,normalized growth,"locus YPL209C, strain IPL1, stronger effect = lower value",0.967 (inactive)
same,normalized growth,[24],0.93 (inactive)
same,normalized growth,"locus YPL256C, strain CLN2, stronger effect = lower value",0.915 (inactive)
same,normalized growth,"locus YPR025C, strain CCL1, stronger effect = lower value",0.961 (inactive)
same,normalized growth,"locus YPR106W, strain ISR1, stronger effect = lower value",0.949 (inactive)
same,normalized growth,"locus YPR111W, strain DBF20, stronger effect = lower value",1.01 (inactive)
same,normalized growth,[25],0.97 (inactive)
same,normalized growth,"strain NNK1, stronger effect = lower value",0.964 (inactive)
same,normalized growth,"strain TSCII, stronger effect = lower value",0.954 (inactive)
